DAX1 inh-1 = NR0B1 (DAX1) inhibition | HEK293 Gal4-DAX1 luciferase reporter, luminescence | AID 504766 | inhibition, % at 6.75 µM | actives 0.99% (n = 340,000);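 active = inhibition above the mean over all tested compounds plus 3 SD, cut at about 4.2% in these data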;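 also: inhibition shows as a rise in luminescence from relieved DAX1 repression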
Target sequence (P51843 207-470 limits assumed): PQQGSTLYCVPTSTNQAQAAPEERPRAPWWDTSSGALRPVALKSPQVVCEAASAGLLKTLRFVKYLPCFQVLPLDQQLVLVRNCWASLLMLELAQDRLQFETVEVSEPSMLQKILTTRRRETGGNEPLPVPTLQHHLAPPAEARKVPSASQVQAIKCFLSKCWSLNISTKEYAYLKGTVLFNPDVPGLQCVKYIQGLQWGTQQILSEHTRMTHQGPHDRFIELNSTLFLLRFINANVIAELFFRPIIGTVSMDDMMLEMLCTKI
hgDAF-12 ag = agonists of H. glycines DAF-12 nuclear receptor; HEK293 GAL4-hgDAF12 UAS-luciferase reporter, agonist luminescence; normalized to butyrate control; activation, % at 6.8 µM; actives 1.8% (n = 370,000); AID 687014;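 active = activation above a cutoff set at the mean of all screened compounds plus 3 SD, cut at about 10% in these data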
hcDAF-12 act = H. contortus DAF-12 activation, primary screen; AID 652067; actives 1.4% (n = 370,000); activation, % at 6.8 µM; HEK293 hcDAF-12 lit1-tk-luc reporter, luminescence; 0% DMSO, 100% Δ7-dafachronic acid;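 active = activation above the mean of all tested compounds plus 3 SD, cut at about 5.5% in these data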
ssDAF-12 act = activators of S. stercoralis DAF-12 nuclear receptor; HEK293 ssDAF-12/GRIP1 lit1-tk-luc reporter, luminescence; % of 3 µM dafachronic acid response; activation, % at 6.8 µM; actives 1% (n = 370,000);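 active = activation above the mean over all tested compounds plus 3 SD, cut at about 0.9% in these data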
DAX1 inh-2 = DAX1 (NR0B1) inhibition, primary screen; HEK293T StAR-luciferase reporter, SF-1/DAX-1 repression relief; inhibition, % at 6.8 µM; actives 1.1% (n = 370,000);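 active = inhibition above the mean over all tested compounds plus 3 SD, cut at about 3.6% in these data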;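 also: higher inhibition means more luminescence from relief of DAX-1 repression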
DAX1 inh confirm = NR0B1 (human) inhibition, confirmation; HEK293T StAR-promoter luciferase reporter, SF-1/DAX-1 repression; actives 87% (n = 2,400); shares compounds with DAX1 inh-2; inhibition, % at 6.8 µM;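 active = inhibition above the average of every tested compound plus 3 SD, cut at about 3.8% in these data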;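 also: active compounds raise luminescence by relieving repression of the StAR reporter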
SF1 AF2mut Luc = counter-screen for DAX1 inhibitors: nonselective inhibitors with SF-1 AF2 mutant; inhibition, % at 6.8 µM; actives 78% (n = 2,400); shares compounds with DAX1 inh-2; HEK293 StAR-luciferase, luminescence;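 active = inhibition above the mean of all tested compounds plus 3 SD, cut at about 3% in these data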
LXR ag = LXR-beta agonism as hcDAF-12 counter-screen | shares compounds with hcDAF-12 act | HEK293 Gal4-LXR tk-luc reporter, luminescence, 24 h; normalized: DMSO 0%, positive control 100% | activation, % at 6.8 µM | 3,400 tested, under 10 active;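 active = mean percent activation of the reporter above a cutoff set as the average over tested compounds plus their standard deviation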
hcDAF12 ag = confirmation of H. contortus DAF-12 agonists | HEK293 hcDAF-12 lit1-tk-luc reporter, luminescence; % of Δ7-dafachronic acid response | activation, % at 6.8 µM | shares compounds with hcDAF-12 act | AID 743032 | actives 61% (n = 3,400);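 active = mean activation across triplicate tests above the threshold derived from the earlier primary screen, cut at about 5.5% in these data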
hgDAF12 ag = confirmation of H. glycines DAF-12 agonists; actives 80% (n = 3,300); HEK293 GAL4-hgDAF12 luciferase reporter, agonist mode; percent of butyrate response; AID 743050; shares compounds with hgDAF-12 ag; activation, % at 6.8 µM;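 active = mean activation over triplicate wells above the hit cutoff derived from the earlier primary screen, cut at about 11% in these data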
LXR ag 2 = activates human LXR-beta, counter-screen for DAF-12 agonists | 3,300 tested, under 10 active | AID 743051 | activation, % at 6.8 µM | HEK293 Gal4-LXR luciferase reporter, 24 h | shares compounds with hgDAF-12 ag;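 active = mean activation of the triplicate above a set limit carried over from the primary screen, none filed active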
Of the large screens only hits and unclear results are named; the others gave an inactive call (follow-up assays come after a bar, where shown). Most compounds without a hit are left out; they make up all but 4.1% or so of the library.

COc1ccc2oc(C(=O)Nc3nccs3)c(C)c2c1	hgDAF-12 ag 18.2, hcDAF-12 act 8.2, DAX1 inh-2 12.2 | DAX1 inh confirm 11.0 | SF1 AF2mut Luc 7.7 | LXR ag inactive | hcDAF12 ag 10.1 | hgDAF12 ag 22.9 | LXR ag 2 inactive
COCc1c(C(=O)Nc2nnc(C3CC3)s2)oc2ccccc12	none
c1ccc(-c2c[nH]c3cccc(C4CCCCC4)c23)cc1	none (no result: DAX1 inh-1)
COc1cccc(C(C(=O)NCc2ccccc2)N2CCN(c3ccccc3F)CC2)c1OC (stereo unspecified)	none (no result: DAX1 inh-1)
O=c1cc(-c2cccc(Cl)c2)oc2cccc(O)c12	none
O=C(Nc1ccc(Cl)cc1Cl)c1ccc2c(c1)OCCO2	hgDAF-12 ag 13.9, hcDAF-12 act 7.5, DAX1 inh-2 8.7 | DAX1 inh confirm 17.4 | SF1 AF2mut Luc 6.7 | LXR ag inactive | hcDAF12 ag 6.3 | hgDAF12 ag 16.7 | LXR ag 2 inactive
O=C(Nc1ncccc1O)c1ccc(OCC2CCCO2)cc1 (stereo unspecified)	hgDAF-12 ag 27.7, DAX1 inh-2 17.8 | DAX1 inh confirm 13.7 | SF1 AF2mut Luc 5.7 | hgDAF12 ag 26.9 | LXR ag 2 inactive
CCn1c(C)cc(C(=O)COC(=O)c2cccnc2SC)c1C	DAX1 inh-1 7.9, hgDAF-12 ag 14.6, DAX1 inh-2 5.9 | DAX1 inh confirm 6.1 | SF1 AF2mut Luc 4.4 | hgDAF12 ag 14.3 | LXR ag 2 inactive
O=C(c1cnn(-c2ccccc2)c1)c1ccccc1O	hgDAF-12 ag 22.9, hcDAF-12 act 7.9, DAX1 inh-2 6.1 | DAX1 inh confirm 13.2 | SF1 AF2mut Luc 7.9 | LXR ag inactive | hcDAF12 ag 7.1 | hgDAF12 ag 19.5 | LXR ag 2 inactive
O=C(Nc1ccc(S(=O)(=O)N2CCCC2)cc1)c1cncc(Br)c1	none
Cc1ccc(C(=O)CSc2cc(C)[nH]c(=O)n2)cc1	DAX1 inh-1 5.0, hgDAF-12 ag 15, DAX1 inh-2 12 | DAX1 inh confirm 11 | SF1 AF2mut Luc 8.3 | hgDAF12 ag 16 | LXR ag 2 inactive
CCCCNC(=O)C[C@H]1C(=O)N(Cc2ccc(OC)cc2)C2=CCCCC[C@@]21C(=O)OC	none (no result: DAX1 inh-1)
CCOc1ncccc1C(=O)OCc1csc(CC(=O)Nc2ccccc2C)n1	none
COC(=O)c1ccc(C)c(NC(=O)COC(=O)C2CC3CCCC(C2)C3=O)c1 (stereo unspecified)	none
CC(N)c1csc(Nc2nncc3ccccc23)n1 (stereo unspecified)	none (no result: DAX1 inh-1)
CCc1ccc(NC(=O)NC2CCCCCCC2)cc1	hgDAF-12 ag 17, DAX1 inh-2 7.9 | DAX1 inh confirm 10 | SF1 AF2mut Luc 5.4 | hgDAF12 ag 18 | LXR ag 2 inactive
CN1OC[C@@H]2CN[C@H](c3ccc(-c4cccc(F)c4)cc3)C[C@@H]21	hgDAF-12 ag 13.4, DAX1 inh-2 6.2 | DAX1 inh confirm 6.3 | SF1 AF2mut Luc inactive | hgDAF12 ag inactive | LXR ag 2 inactive
Cc1ccc(C(=O)/C=C\C(=O)c2ccc(C)cc2)cc1	none
Cc1ccc(C)c(/C=N/Nc2nc3ccccc3c(=O)n2O)c1	none (no result: DAX1 inh-1)
Cc1cc(C)cc(C(=O)OCCN(C)C2CN(Cc3cn(Cc4ccccc4F)nn3)S(=O)(=O)C2)c1 (stereo unspecified)	none (no result: DAX1 inh-1)
